# “And” between values parts separate entries of the source, which are not always exact repeats. Equal entries are not always repeated. The whole screen tested about 16,000 compounds, of which about 2,600 (16%) were called active. Inconclusive results (about 20%) are left out. The call rests on the fitted dose curve; in most records, active means well fitted curve in the direction sought with a large enough effect; inconclusive means small, poorly fitted or top-dose-only effect, or effect the other way; inactive means no such curve, though single readings can be large or run the other way. Only a sample is shown.
# Target: Cytochrome P450 2D6 (Homo sapiens) (UniProt P10635)
# Sequence (P10635 whole entry, looked up): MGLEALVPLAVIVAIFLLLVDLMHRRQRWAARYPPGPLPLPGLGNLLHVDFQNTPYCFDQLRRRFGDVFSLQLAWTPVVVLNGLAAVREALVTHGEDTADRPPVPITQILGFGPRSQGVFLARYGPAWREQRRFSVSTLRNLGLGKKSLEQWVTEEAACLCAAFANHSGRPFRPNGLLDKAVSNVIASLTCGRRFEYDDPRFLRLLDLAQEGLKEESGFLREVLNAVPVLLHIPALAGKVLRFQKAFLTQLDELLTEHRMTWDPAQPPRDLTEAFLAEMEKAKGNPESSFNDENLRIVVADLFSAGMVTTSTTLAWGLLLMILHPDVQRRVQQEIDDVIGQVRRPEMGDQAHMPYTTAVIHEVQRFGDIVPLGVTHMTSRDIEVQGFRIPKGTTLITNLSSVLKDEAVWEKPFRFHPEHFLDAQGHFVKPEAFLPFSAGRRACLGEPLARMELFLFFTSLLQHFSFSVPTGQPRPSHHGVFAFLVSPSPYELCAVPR
# Assay: Cytochrome panel assay with activity outcomes
# Settings: recombinant CYP, pro-luciferin dealkylation, luminescence, p450-cyp2d6; series mostly up to 57.1 µM
# On the % scale 0 is the no-effect control and ±100 the full control effect.
Structure (SMILES),AC50,"activity, negative = inhibition"
CCOC(=O)C(NC(C)=O)C(OC(C)=O)c1cccc(N(CCO)CCO)c1 (configuration not stated),inactive,–
N#Cc1c(-c2ccccc2)cc(C2CC2)nc1SCC(=O)c1cccs1,inactive,–
NCC(=O)Nc1ccc(Cl)cc1C(=O)c1ccc[nH]1,–,3.55% [at 11.4 µM] (inactive)
C/C(CCC(=O)OC[C@@H]1O[C@H](C#Cc2ccccc2)C=C[C@@H]1Oc1ccc(C)cc1)=N/O[C@@H](C)c1cn([C@H](CO)Cc2ccccc2)nn1,–,-5.83% [at 11.4 µM] (inactive) and -8.36% [at 11.4 µM] (inactive)
CC(C)Cn1cnc2c(SCc3ccccn3)nc(N)nc21,–,6.1% [at 11.4 µM] (inactive)
CS(=O)(=O)N1CCC2(CC1)CN(c1cccc(-c3ccccc3)c1)C2,inactive,–
O=C(O)Cc1c(O)ccc2ccccc12,–,2.9% [at 11.4 µM] (inactive)
O=C(O)[C@@H]1CCCN1Cc1ccc2c(c1)OCO2,–,7.95% [at 11.4 µM] (inactive)
O=C1c2ccccc2C(=O)c2c(NC3CCCCC3)ccc(Nc3ccc(S(=O)(=O)O)cc3)c21,–,-10.8% [at 11.4 µM] (inactive)
N#CC(C#N)=CNCCN1CCN(C=C(C#N)C#N)CC1,–,5.03% [at 11.4 µM] (inactive)
C/C(CCC(=O)OC[C@@H]1O[C@H](C#Cc2ccccc2)C=C[C@@H]1Oc1ccc(C)cc1)=N/OC[C@@H](O)COCc1ccco1,–,5.64% [at 11.4 µM] (inactive)
NCCCCCCCCCCNS(=O)(=O)c1cccc2c(Cl)cccc12,1.26 µM (active),–
Cc1cc(N)c2ccccc2[n+]1CCCCCCCCCC[n+]1c(C)cc(N)c2ccccc21,10 µM (active) and 15.8 µM (active),–
O=C(O)c1ccccc1/C=N\N=C1c2ccccc2-c2ccccc21,–,16.6% [at 11.4 µM] (inactive)
C[C@@]12CC3CC(N)(C1)C[C@@](C)(C3)C2,–,-15.5% [at 25.6 µM] (inactive)
CCc1c(C)c(C#N)c2nc3ccccc3n2c1Nc1c(C)n(C)n(-c2ccccc2)c1=O,inactive,–
CC(=O)Nc1ccc(-c2cc(-c3ccc(NC(C)=O)cc3)nc(-c3ccccc3)n2)cc1,inactive,–
CCCc1nnc(NC(=O)CCC(=O)NCc2ccccc2OC)s1,inactive,–
CC(C)(C)C1CCC(OCC(O)CN2CCN(c3ccccc3)CC2)CC1 (configuration not stated),6.31 µM (active),–

Structure (SMILES),AC50,"activity, negative = inhibition"
Cn1c(=O)c2[nH]c(CCC(=O)O)nc2n(C)c1=O,–,-4.99% [at 11.4 µM] (inactive)
CC(C)(C)c1nnc(NC(=O)c2cc(-c3ccccc3)nc3ccccc23)s1,inactive,–
C[C@@]1(C(=O)O)CCC[C@@H]1C(=O)O,–,9.41% [at 11.4 µM] (inactive)
Cc1cc(C)c(S(=O)(=O)Nc2cccc(C(F)(F)F)c2)c(C)c1,inactive,–
COC(=O)N1CCC[C@@]2(CCN(C(=O)Nc3cccc(F)c3)C2)C1,10 µM (active),–
C#CCCCO/N=C1/C[C@@H](O)[C@@H](O)[C@@H]2[C@@H]3C(=O)N([C@@H](C)c4ccccc4)C(=O)[C@H]3CC[C@H]12,–,12% [at 11.4 µM] (inactive)
O=C(CSc1ccc(C(F)(F)F)cc1[N+](=O)[O-])Nc1ccccc1,inactive,–
O=c1c(-c2cccs2)nc2cnc(Oc3cccc(Cl)c3)nc2n1C[C@H]1CCCO1,inactive,–
CN(C1CCCCC1)S(=O)(=O)c1ccc(NC(=S)NC(=O)c2cccs2)cc1,inactive,–
Cc1c2cnccc2c(C)c2c1c1ccccc1n2CCOC(=O)c1ccccc1,3.16 µM (active),–
COc1ccc(-c2ccc(=N)n(CCCC(=O)O)n2)cc1,3.98 µM (active),–
CCNC(=S)N1CCC(NC(=O)C2CCCCC2)CC1,inactive,–
Oc1c([C@H](Nc2ccccn2)c2ccccc2)ccc2cccnc12,0.316 µM (active),–
c1ccc2nc(-c3ccncc3)ccc2c1,15.8 µM (active),–
COc1ccc([N+](=O)[O-])cc1NC(=O)CC(C)c1ccccc1 (configuration not stated),11.2 µM (active),–
O=C(CCCCC(=O)Nc1c(I)cc(I)c(C(=O)O)c1I)Nc1c(I)cc(I)c(C(=O)O)c1I,–,-0.733% [at 25.6 µM] (inactive)
Cc1c(O)c(=O)n(-c2ccccc2)n1C,–,-4.44% [at 25.6 µM] (inactive)
Cc1ccc(S(=O)(=O)NC(=O)CSc2nc3ccccc3s2)cc1,inactive,–
